Assay results reported in PubChem BioAssay (Tox21).
Where “and” joins values, the source holds several entries; their conditions need not be identical. Equal values may be shown once. Records with an inconclusive call do not appear. Calls of active or inactive are those of the source. Calls follow the shape of the dose curve; as a rule, active = well fitted inhibition curve with a large enough effect in the repeat runs; inconclusive = weak or mixed curves; inactive = no such curve, though single readings can be large or run the other way.
% is scaled to controls: 0 for no effect and ±100 for the full control effect; potency is read from the fitted curve at half-maximal effect.

The compounds below were run against Cytochrome P450 2C19 (Homo sapiens) (UniProt P33261) (assay: Cytochrome P450 Family 2 Subfamily C Member 19 (CYP2C19) small molecule antagonists: luciferase reporter qHTS assay (AID 1671197; also: nearly all actives have a fitted effect of over 65% in size)). Settings: P450-Glo CYP2C19 enzyme, luciferin luminescence, 1 h; series mostly up to 115 µM; activity change, negative = inhibition: at the top concentration.
Cytochrome P450 2C19 (Homo sapiens), sequence (P33261 whole entry, looked up): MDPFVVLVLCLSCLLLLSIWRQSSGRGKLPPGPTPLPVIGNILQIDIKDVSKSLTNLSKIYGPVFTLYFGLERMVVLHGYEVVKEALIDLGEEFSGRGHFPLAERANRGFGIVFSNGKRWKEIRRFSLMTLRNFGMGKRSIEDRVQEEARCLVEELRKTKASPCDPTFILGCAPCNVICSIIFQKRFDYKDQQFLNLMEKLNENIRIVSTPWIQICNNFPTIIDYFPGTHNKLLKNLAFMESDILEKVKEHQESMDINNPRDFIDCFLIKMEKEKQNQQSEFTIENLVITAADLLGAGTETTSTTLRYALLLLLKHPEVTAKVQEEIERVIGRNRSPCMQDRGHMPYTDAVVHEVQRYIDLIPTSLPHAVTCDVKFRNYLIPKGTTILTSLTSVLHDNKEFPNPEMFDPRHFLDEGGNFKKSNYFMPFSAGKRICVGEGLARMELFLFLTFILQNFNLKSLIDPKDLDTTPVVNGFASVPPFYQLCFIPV
Description: National Center for Advancing Translational Sciences [NCATS]
U.S. Environmental Protection Agency [EPA]
National Institutes of Environmental Health Sciences [NIEHS]
National Toxicology Program [NTP]
U.S. Food and Drug Administration [FDA]
Cytochrome P450 (CYP) enzymes are membrane-bound hemeproteins that play a key role in metabolism of drugs and xenobiotics. Evaluation of the effect of chemicals on CYP isozymes is useful to minimize the adverse drug reactions and toxicities in drug development process. Tox21 chemicals were tested for their effect on CYP enzyme activities by using P450-Glo (TM) screening systems (Promega Corporation, Madison, WI). These systems provide a luminescent method containing proluciferin substrates and are converted to luciferin products by CYP isozymes. The luciferin products formed are detected with a luciferin detection reagent, and the amount of light produced is proportional to CYP activity. P450-Glo (TM) CYP2C19 screening system (Catalog. No. V9880) was used to detect the compounds that interfere in CYP2C19 activity. The positive control compound used for CYP2C19 assay is ketoconazole (Sigma-Aldrich, St. Louis, MO).
Tox21 Assay Protocol Summary:
Two ul of enzyme-substrate mix was dispensed into medium binding white/solid 1536-well plates (Greiner Bio-One North America Inc., Monroe, NC) using a BioRaptr Flying Reagent Dispenser (FRD, Beckman Coulter, Brea, CA). Compounds dissolved in DMSO and positive control (ketoconazole) were transferred to the assay plates at 23 nl using a Pintool station (Wako, San Diego, CA). The assay plates were incubated at room temperature for 10 min. Then 2 ul of NADPH regeneration solution was added to each well of the assay plates using an FRD and incubated at 37C for 1 h. The reaction was stopped by adding 4 ul of detection reagent using an FRD and after 20 min incubation at room temperature the luminescence signal was measured using a ViewLux plate reader (Perkin Elmer, Shelton, CT). Data were expressed as relative luminescence units.
O=Cc1ccc2c(c1)OCO2 was tested, and the “activity change, negative = inhibition” value was 2.54% (inactive).
In the case of CC(=O)NC1CCSC1=O (stereo not given), the “activity change, negative = inhibition” value is reported as -12% [at 52.9 µM] (inactive).
In the case of C#CCOC(C(=O)OCCN(C)C)(c1ccccc1)c1ccccc1, the Potency is reported as 1.95 µM (active).
For C=CCCl, the “activity change, negative = inhibition” value was 4.27% (inactive).
In the case of COC(=O)C(C)N(C(=O)Cc1ccccc1)c1c(C)cccc1C (stereo not given), the Potency is reported as 3.56 µM (active).
For CC1Sc2c(C(=O)O)c(=O)c3cc(F)c(N4CCNCC4)cc3n21 (stereo not given), the “activity change, negative = inhibition” value was 11.2% [at 52.9 µM] (inactive).
For S=C=NCc1ccccc1, the Potency was 5.08 µM (active).
With Clc1ccc(C2(Cn3cncn3)CC(Br)CO2)c(Cl)c1 (stereo not given) the Potency was 0.177 µM (active).
With CC/C(=N\OC/C=C/Cl)C1=C(O)CC(C2CCOCC2)CC1=O (stereo not given) the Potency was 70.9 µM (active).
With [O-][Cl+]O the “activity change, negative = inhibition” value was 16.9% (inactive).
For O=S(=O)(Cl)c1ccccc1, the “activity change, negative = inhibition” value was 29.2% (inactive).
In the case of CCOP(=S)(Oc1ccc([N+](=O)[O-])cc1)c1ccccc1 (stereo not given), the Potency is reported as 0.159 µM (active).
For CCCCCCC#N, the Potency was 68.8 µM (active).
In the case of Cc1ccccc1C(=O)Nc1cccc(OC(C)C)c1, the Potency is reported as 7.96 µM (active).
In the case of O=C1C(Cl)C(CCl)CN1c1cccc(C(F)(F)F)c1 (stereo not given), the Potency is reported as 8.94 µM (active).
In the case of C/C=C/C=O, the Potency is reported as 34 µM (active).
CCO[C@H]1O[C@@H]2OC3(C)CC[C@H]4[C@H](C)CC[C@@H]([C@H]1C)[C@@]24OO3 was tested, and the Potency was 21.9 µM (active).
For CN(C)c1ccc(N(C)C)cc1, the Potency was 7.99 µM (active).
In the case of O=S(=O)(O)C(F)(F)C(F)(F)C(F)(F)C(F)(F)F, the Potency is reported as 33.6 µM (active).
In the case of CCCCC(O)(Cn1cncn1)c1ccc(Cl)cc1Cl (stereo not given), the Potency is reported as 0.252 µM (active).
In the case of ClCC(Br)CBr (stereo not given), the “activity change, negative = inhibition” value is reported as -9.83% (inactive).
In the case of CC1CC(CC2CCC(N)C(C)C2)CCC1N (stereo not given), the “activity change, negative = inhibition” value is reported as -2.15% (inactive).
In the case of O=[N+]([O-])c1cc(C(F)(F)F)cc([N+](=O)[O-])c1Cl, the Potency is reported as 40.1 µM (active).
With BrCC(Br)C1CCC(Br)C(Br)C1 (stereo not given) the Potency was 11.2 µM (active).
For CCCCN(N=O)C(=N)N[N+](=O)[O-], the “activity change, negative = inhibition” value was -5.9% (inactive).
With C[C@H]1CNCCc2ccc(Cl)cc21 the “activity change, negative = inhibition” value was -1.76% [at 52.9 µM] (inactive).
N#CCC#N was tested, and the “activity change, negative = inhibition” value was -6.55% (inactive).
For CCOP(=O)(OCC)Oc1ccc([N+](=O)[O-])cc1, the Potency was 1.61 µM (active) and 1.78 µM (active).
In the case of N#Cc1ccc(Cl)cc1, the “activity change, negative = inhibition” value is reported as -19.4% (inactive).
CC1C(=O)C[C@]2(C(C)C)C[C@H]12 (stereo not given in full) was tested, and the Potency was 34.5 µM (active).
With OCCCBr the Potency was 3.99 µM (active).
In the case of CCCN(CC1CC1)c1c([N+](=O)[O-])cc(C(F)(F)F)cc1[N+](=O)[O-], the Potency is reported as 20 µM (active).
O=C(O)C(F)(F)C(F)(F)C(F)(F)C(F)(F)C(F)(F)C(F)(F)C(F)(F)C(F)(F)C(F)(F)F was tested, and the “activity change, negative = inhibition” value was 9.74% (inactive).
In the case of CC(C)(OO)c1ccccc1, the Potency is reported as 35.6 µM (active).
In the case of [CH3][Sn]([CH3])([Cl])[Cl], the “activity change, negative = inhibition” value is reported as -2.58% (inactive).
In the case of CCOP(=S)(OCC)Oc1cc(Cl)c(Br)cc1Cl, the Potency is reported as 0.71 µM (active).
For C=CC[C@]1(O)CC[C@H]2[C@@H]3CCC4=CC(=O)CCC4=C3C=C[C@@]21C, the Potency was 9.77 µM (active).
In the case of O=C(O)C(F)(F)C(F)(F)C(F)(F)C(F)(F)C(F)(F)C(F)(F)C(F)(F)C(F)(F)C(F)(F)C(F)(F)F, the “activity change, negative = inhibition” value is reported as 19% (inactive).
In the case of CCC(Cl)CCl (stereo not given), the “activity change, negative = inhibition” value is reported as 12.7% (inactive).
With c1ccoc1 the “activity change, negative = inhibition” value was 11% (inactive).
